Pf growth 48h = P. falciparum growth inhibition at 48 hours (one generation); P. falciparum luciferase growth in erythrocytes, 48 h; Potency, µM (highest dose often 28.7 µM), most hits filed as inhibitors; 5.9% of 310,000 active
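Read-out is firefly luciferase luminescence from an integrated reporter in P. falciparum, so falling signal marks reduced parasite growth. Infected erythrocytes were at 2% hematocrit and 0.1% parasitemia (final) in Albumax-supplemented RPMI 1640.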
Pf growth 96h = inhibits malaria parasite growth, 96 h; P. falciparum luciferase reporter growth, 96 h; Potency, µM (series often up to 28.7 µM), actives largely listed as inhibitors; 6.9% of 320,000 active
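P. falciparum expressing integrated firefly luciferase grown in erythrocytes (2% hematocrit, 0.05% parasitemia final) with compounds for 96 hours at 37 C, 5% CO2. Growth inhibition read as loss of luminescence after adding luciferase detection reagent.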
Shiga inhibitor = inhibitors of Shiga toxin in Vero cells; inhibition, % at 38.7 µM; AID 2315; Vero cells, Shiga toxin protein synthesis inhibition reporter; 9.2% of 290,000 active; in the data active means inhibition mostly above about 28%, no sharp cut-off; inactive means mostly below about 43%
Cycloheximide cs = counter-screen for Shiga toxin inhibitors: cycloheximide protein synthesis inhibition; cell reporter, cycloheximide protein synthesis inhibition counterscreen; max response, %; 12% of 300,000 active; AID 2314; in the data active means max response mostly above about 13%, no sharp cut-off; inactive means mostly below about 14%; further: read at 38.3 µM for the half of the compounds with a filed dose
NS1 function inh = blocks influenza NS1 protein function | Potency, µM (doses to about 46.1 µM) | 0.4% of 270,000 active | AID 2326; calls by dose curve; further: actives are rising curves; nearly all actives have a fitted effect of over 50% in size
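Read-out: OD600 growth recovery of NS1-expressing budding yeast. Cells grown overnight at 30C in -URA glucose medium, washed, resuspended and diluted 1:100 in 2% galactose assay medium, pH 6.0. Same strain lacking NS1 served as positive control.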
Hits are given with their value; . = inactive; ? = inconclusive; / = no result given; + = active, no number; [ ] = dose if it differs, or a comment. Most compounds without a hit are left out; they make up all but 21% or so of the library. Unless noted, the call rests on the fitted dose curve; in most records, active means well fitted inhibition curve with a large enough effect; inconclusive means small, poorly fitted or top-dose-only effect, or another doubt; inactive means no such curve, though single readings can be large or run the other way.

SMILES | Pf growth 48h | Pf growth 96h | Shiga inhibitor | Cycloheximide cs | NS1 function inh
CC(=O)c1cccc(NC(=O)Cn2cnc(S(=O)(=O)N3CCCC3)c2)c1 | . | . | . | . | .
O=C(CC(Sc1ccccc1)c1cccs1)c1ccco1 (configuration not stated) | . | . | 57 | 26 | .
COCCN1CCN(c2cc(-c3ccccc3)nc3cc(-c4cccc(F)c4)nn23)CC1 | 12µM | ? | . | . | .
CN(C)c1cccc2c(S(=O)(=O)N3CCCC3)cccc12 | . | . | . | 34.4 | .
C/C(=N\NC(=O)c1cccnc1)c1cccc([N+](=O)[O-])c1 | . | ? | . | . | /
c1ccc2sc(SCSc3nc4ccccc4s3)nc2c1 | . | . | . | . | .
Cc1c(C(N)=O)sc(N)c1C(=O)OC(C)C | . | . | . | . | .
COc1cccc(-c2nnc3sc(-c4ccco4)nn23)c1 | . | ? | . | 39 | ?
CC(=O)c1ccc(NC(=O)CSc2nc(N)c3cc4c(nc3n2)CCCC4)cc1 | . | . | 66.1 | 36.7 | ?
Cc1ccc(NC(=O)c2cnn(-c3ccccc3)c2NC(=O)c2ccco2)cc1C | . | 12µM | . | . | .
CCOCCCNC(=O)CNC(=S)N(Cc1ccc(C)cc1)Cc1ccco1 | ? | . | . | . | /
CCOC(=O)C1CCCN(C(=O)C2CCCN(S(C)(=O)=O)C2)C1 (configuration not stated) | . | . | . | . | .
c1ccc(COc2ccc(CNCc3cccs3)cc2)cc1 | . | . | 56 | 25 | .
CCCOc1ccc(-c2nnc(-c3ccncc3)o2)cc1 | . | ? | 84.3 | 21.0 | .
CC(C)(C)C(=O)NC1(C(F)(F)F)NC(=O)N(c2ccccc2F)C1=O (configuration not stated) | . | . | . | . | .
Cc1csc(SCC(=O)Nc2cccc(C)c2C)n1 | . | . | / | / | /
O=C1OC(C(=O)NCc2ccccc2)Cc2ccccc21 (configuration not stated) | . | . | . | . | /
Cc1ccccc1N(CC(=O)NC1CCCC1)C(=O)c1oc(C(C)(C)C)cc1C | 12µM | ? | . | . | .
Cc1ccc(C(=O)N(CC(=O)NC2CCCCC2)c2ccccc2C)s1 | . | ? | . | . | .
COc1ccc(/C(O)=C/c2nc3ccc(C(=O)NCCc4cccc(C)c4)cc3[nH]c2=O)cc1OC | 4.65µM | ? | . | . | ?
O=C(N/N=C/c1cn(-c2ccccc2)nc1-c1ccc2c(c1)OCCO2)c1ccncc1 | . | . | 49.6 | 29.2 | /
O=C(Nc1ccc(Cl)cc1Cl)Nn1cnnc1 | . | . | . | . | .
CCOC(=O)C1CCN(c2cc(=O)n(C3CCCCC3)c(=O)[nH]2)CC1 | 2.94µM | . | . | . | .
Cc1cc(OC(=O)c2ccc(Cl)cc2Cl)nc(C)n1 | . | . | . | . | .
O=C(Cn1cnc2c(cnn2-c2ccccc2)c1=O)OCc1ccccc1 | . | . | 76 | 30 | .
SMILES | Pf growth 48h | Pf growth 96h | Shiga inhibitor | Cycloheximide cs | NS1 function inh
COc1ccc(NC(=O)COC(=O)c2ccc(OC)c(S(=O)(=O)N3CCCC3)c2)cc1OC | . | . | / | / | /
Cc1cc(NC(=O)CCC(=O)N(CCC(C)C)C(C(=O)NCC2CCCO2)c2ccccc2C)no1 (configuration not stated) | ? | . | . | . | .
CN1CCc2c(sc(NC(=O)C3COc4ccccc4O3)c2C(N)=O)C1 (configuration not stated) | . | . | . | 22 | .
Cc1cc(-c2ccccc2)nc2cc(C(=O)OC(C)C)nn12 | . | ? | / | . | .
Cc1oncc1C(=O)Nc1cccc(C#N)c1 | . | . | . | . | .
CCCN=C1CC(C)(C)CC(=O)/C1=C(/O)CCC | . | . | . | . | .
CC(NC(=S)Nc1ccccc1Cl)C(c1ccccc1)N1CCOCC1 (configuration not stated) | ? | ? | . | . | .
CSc1cccc(NC(=O)CN(C)S(=O)(=O)c2cnc[nH]2)c1 | . | ? | . | . | .
Cc1cc(C)nc(Nc2ccc(Br)cc2C(=O)O)n1 | . | ? | . | . | .
CN(C)C(=S)N=Nc1[nH]c2ccccc2c1O | ? | ? | 66 | 39 | /
COc1ccc(N2C(=O)CC(SCCc3nc4ccccc4[nH]3)C2=O)cc1 (configuration not stated) | . | . | . | . | .
CCc1ccc(OCC(=O)NC(=S)Nc2ccc(C(=O)O)cc2)cc1 | . | . | . | . | .
O=C(N(c1ccccn1)c1ccccn1)C12CC3CC(CC(C3)C1)C2 | . | . | . | . | .
COC(=O)Cc1cc(=O)[nH]c(/N=C(\N)Nc2cccc(C)c2)n1 | . | 12µM | . | . | .
Fc1ccc(CCNCc2ccc(Br)cc2)cc1 | . | . | . | . | .
O=C(CCS(=O)(=O)Cc1ccccc1)Nc1ncc([N+](=O)[O-])s1 | . | . | 58 | 39 | .

Source: PubChem BioAssay (National Center for Advancing Translational Sciences (NCATS))
